# Methyltransferases – Primary Screen for Target Class Profiling of Small Molecule Inhibitors of Methyltransferases | purified enzyme, MTase-Glo SAH luminescence; hits give low values | actives 3.9% (n = 25,000) | calls only at 40 µM; call rule not given here
#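 Each enzyme was reacted with SAM and its substrate, with compounds tested once at 40 uM; SAH formed was read by MTase-Glo luminescence.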
# * = called active by the depositor; i = inactive; + = active, no number. This excerpt belongs to a sample that is enriched for hits. % is set by controls: 0 for no effect and ±100 for the full control effect.
SMILES,Methyltransferases
Cc1cc(C)c(NC(=O)N(Cc2ccc3c(c2)Cc2ccccc2-3)C2CCCCCC2)c(C)c1,+
CC(C)(C)c1ccc(S(=O)(=O)/C=C/C#N)cc1,+
Cc1nnc(-c2cc(-c3ccccc3Oc3ccccc3)ccn2)n1C,i
Cc1cccc(CNC(=O)C2(C)Cn3cnc(C(=O)NCc4ccc(OC(C)C)cc4)c3C(=O)N2C2CC2)c1 (stereo not drawn),i
Cc1ccc(CNc2ncnc3ccc(-c4ccc(CO)o4)cc23)o1,+
COc1ccc(NC(=O)CSc2nnc3[nH]c(=O)c(C)nn23)cc1OC,i
O=C(NCC1CCCO1)c1cc(-c2ccccc2F)cc2c1OCCN2Cc1cccnc1 (stereo not drawn),i
CC1=C(C(=O)OC2CCCCC2)C(c2ccc([N+](=O)[O-])cc2)C2=C(CC(C)(C)CC2=O)N1 (stereo not drawn),+
CC(C)OCCCNC(=O)CCc1nnc2n(CCc3ccccc3)c(=O)c3ccccc3n12,i
Cc1ccc(CNC(=O)Cn2c(=O)c3ccc(Cl)cc3n3nncc23)cc1,i
CC(C)(C)c1cc2n(n1)CC(C)(C(=O)NCc1ccccc1)N(Cc1ccccc1Cl)C2=O (stereo not drawn),i
CCCN1CCN(CCCNC(=O)c2cc3n(n2)CC(C)(C(=O)NCc2ccccc2)N(C)C3=O)CC1 (stereo not drawn),i
CC(C)Cn1c(=O)c2ccc(C(=O)NC(C)C)cc2n2c(=O)n(Cc3ccc(Cl)cc3)nc12,i
O=C(NCCCNc1nc(Nc2cccc(CN3CCOCC3)c2)ncc1C1CC1)C1CCC1,+
OCCCNc1cc(-c2ccnc(Nc3cccc(Cl)c3)n2)ccn1,+
COc1ccc(OC)c(CNS(=O)(=O)c2cc3[nH]c(=O)[nH]c3cc2C)c1,i
COc1ccc(Cl)cc1S(=O)(=O)Nc1ccc2[nH]c(=O)[nH]c2c1,i
CCCN1C(=O)c2cc(C(=O)NCc3ccccc3Cl)nn2CC1(C)C(=O)NC1CCCC1 (stereo not drawn),i
N=C(N)SCCN,+
CCOC(=O)c1cccc(NS(=O)(=O)c2ccc3[nH]c(=O)[nH]c3c2)c1,i
COc1ccc(OC)c(CNC(=O)c2cc3n(n2)CC(C)(C(=O)NC2CCCC2)N(C)C3=O)c1 (stereo not drawn),i
COc1ccc(-c2cc3n(n2)CC(C)(C(=O)NCc2ccccc2OC)N(c2ccccc2C)C3=O)cc1 (stereo not drawn),i
CCOc1ccc(CCNC(=O)CCn2ccc3cc(S(=O)(=O)N4CCCCC4)ccc32)cc1,i
CC(C)Oc1ccc(CNC(=O)c2ncn3c2C(=O)N(C2CC2)C(C)(C(=O)NCc2ccccc2)C3)cc1 (stereo not drawn),i
C=C1C(=O)OC2CC(C)=C(C(C)CCCO[C@@H]3O[C@H](CO)[C@@H](O)[C@H](O)[C@H]3O)C(O)C12 (stereo partly drawn),i
SMILES,Methyltransferases
COc1ccc(CN2C(=O)c3cc4ccccc4n3CC2(C)C(=O)NCc2ccccc2)cc1 (stereo not drawn),i
CC(C)n1c(=O)c2ccc(C(=O)NC3CCCC3)cc2n2c(=O)n(Cc3ccc(F)cc3Cl)nc12,i
CCOC(=O)c1cc2n(n1)CC(C)(C(=O)NCCC(C)C)N(c1cccc(Cl)c1)C2=O (stereo not drawn),i
CN1CCN(Cc2nnc(C(=O)N3CCC[C@@H]3c3ccc(Br)cc3)n2Cc2ccccc2)CC1,i
CCN(CCCNC(=O)CCCc1nnc2n3nc(C)nc3c3ccccc3n12)c1ccccc1,i
C=CCn1c(=O)c2ccc(C(=O)NC(C)C)cc2n2c(=O)n(CC(=O)N(C)c3ccccc3)nc12,i

# Screens from PubChem.
